Screening data as filed in PubChem.
Rtt109 HAT inh: inhibitors of Candida albicans Rtt109/Vps75 histone acetyltransferase; Q5AAJ8; purified Rtt109/Vps75, ThioGlo CoA-SH fluorescence, 4 h; inhibition, % at 34.9 µM; 330,000 compounds, 0.16% hits; AID 540336;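 active = inhibition of at least 50% in every replicate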
Target sequence (Q5AAJ8 whole entry, looked up): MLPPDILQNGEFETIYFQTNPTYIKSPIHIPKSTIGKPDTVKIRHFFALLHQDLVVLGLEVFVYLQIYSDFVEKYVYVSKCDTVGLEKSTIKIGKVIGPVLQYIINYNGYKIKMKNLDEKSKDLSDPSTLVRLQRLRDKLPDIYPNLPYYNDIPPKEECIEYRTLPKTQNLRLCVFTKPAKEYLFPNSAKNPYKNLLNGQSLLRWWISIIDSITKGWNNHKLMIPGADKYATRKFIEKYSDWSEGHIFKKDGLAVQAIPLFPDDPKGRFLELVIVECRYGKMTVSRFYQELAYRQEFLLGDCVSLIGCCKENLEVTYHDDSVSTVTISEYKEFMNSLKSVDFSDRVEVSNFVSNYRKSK
Platelet DG rel: modulates dense granule release in human platelets; human platelet-rich plasma, SFLLRN dense granule ATP release, luminescence; inhibition, %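 (compounds screened at 7.5 µM in platelet-rich plasma)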; 300,000 compounds, 0.22% hits; AID 1663;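 active = mean replicate score, as percent of positive control, at or above 50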
TPT1 inh: C. albicans TPT1 enzyme inhibition; recombinant caTPT1, FP RNA substrate dephosphorylation; inhibition, % at 5 µM; 300,000 compounds, 0.81% hits;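 active = inhibition above the mean of all tested compounds plus 3 SD, set per screening campaign, cut at about 24% in these data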;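 also: plate controls were DMSO alone for no effect and ferristatin control at 100 nM for full effect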
WT yeast gro inh: growth inhibition of WT yeast, mitochondrial fusion screen. 190,000 compounds, 2.1% hits. inhibition, % at 10 µM. AID 1362. mitochondrial fusion phenotypic screen, WT strain; in the data active = inhibition above about 58%; tested in S. cerevisiae
SKKanGAS inh: SKKanGAS growth inhibition; AID 1662; 300,000 compounds, 1.3% hits; inhibition, % at 7.5 µM; S. pyogenes SKKanGAS, kanamycin growth, BacTiter-Glo, 6 h;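 active = mean replicate score, as percent of positive control median, at least 50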;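 also: strain carries kanamycin resistance gene driven by streptokinase promoter and grows in 40 µg/ml kanamycin; loss of luminescence reflects streptokinase promoter inhibition or plain growth inhibition; 0% = median of DMSO wells and 100% = positive control at its reference dose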
PHOSPHO1 block: blocks human PHOSPHO1 phosphatase activity | inhibition, % at 13.3 µM | AID 1565 | recombinant PHOSPHO1, absorbance phosphatase assay | 290,000 compounds, 1.1% hits; in the data active = inhibition above about 60%
Target sequence (Q8TCT1 whole entry, looked up): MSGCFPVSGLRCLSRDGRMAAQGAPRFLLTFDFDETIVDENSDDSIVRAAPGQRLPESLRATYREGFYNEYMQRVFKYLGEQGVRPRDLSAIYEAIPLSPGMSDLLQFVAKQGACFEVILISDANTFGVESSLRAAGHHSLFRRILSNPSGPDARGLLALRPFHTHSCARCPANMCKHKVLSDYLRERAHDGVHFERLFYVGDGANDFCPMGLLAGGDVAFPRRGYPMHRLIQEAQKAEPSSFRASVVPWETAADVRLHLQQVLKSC
Numbers without * were called inactive; ? = inconclusive; . = no result given. Shown are actives, neighbours in structure and some others; about 3.9% of the full set was active somewhere.

SMILES | Rtt109 HAT inh | Platelet DG rel | TPT1 inh | WT yeast gro inh | SKKanGAS inh | PHOSPHO1 block
COc1ccc(NS(=O)(=O)c2cc(NC(=O)CCc3ccc(OC)c(OC)c3)ccc2N2CCOCC2)cc1 | 32.5 | . | . | . | . | .
COCCN=C1Sc2nc3ccc(C)cc3cc2CN1Cc1ccco1 | 12.8 | -11.8 | -6.8 | -11.6 | 5.4 | 96.9*
C/C(N)=C(/C#N)C(=O)COC(=O)c1cc(-c2cccc3ccccc23)nc2ccccc12 | 1.6 | 0.2 | -6.6 | 26.2 | 62.0* | -3.4
Cn1cccc1/C=N/n1c(-c2ccc(Cl)cc2)n[nH]c1=S | -0.5 | -11.3 | -3.3 | 10.3 | -2.2 | 65.6*
O=C(c1ccc2c(=O)n(C3CCCC3)c(=S)[nH]c2c1)N1CCCCCC1 | 1.0 | -4.4 | -3.6 | 96.1* | -3.0 | 2.0
O=C(CSc1nnc2ccccn12)NNC(=O)c1cccc(Cl)c1 | 57.6* | . | . | . | . | .
OC(CNCc1ccc(F)cc1)(c1ccc(F)cc1)c1ccc(F)cc1 | 3.8 | -7.4 | -1.8 | -6.3 | -1.6 | 32.3
Cc1[nH]c2ccc(F)cc2c(=O)c1SC(F)(F)C(F)C(F)(F)F (stereo not drawn) | -10.2 | 1.9 | -2.9 | -7.3 | 3.1 | 88.1*
O=C(O)CS(=O)(=O)CC(=O)NCc1cccc(C(F)(F)F)c1 | . | 2.3 | -3.0 | -3.3 | -10.5 | 12.0
Nc1ccc2nc(SCC(=O)N3CCOCC3)sc2c1 | 7.6 | -3.1 | 1.5 | 8.9 | 3.6 | 7.5
COc1cccc(C2=CC(c3ccccc3)n3ncnc3N2)c1 (stereo not drawn) | . | -0.8 | -13.7 | 16.7 | 1.7 | 20.1
COC(=O)[C@H]1C[C@H]2[C@@H]3CC[C@H]4C[C@@H](OC)CC[C@]4(C)[C@H]3CC[C@]2(C)[C@@]2(CCCO2)O1 | 4.1 | . | . | . | . | .
C/C(N)=C(/C#N)C(=O)CSc1nc2ccccc2c(=O)n1Cc1ccc(F)cc1 | 2.0 | 16.5 | -1.9 | . | 27.2 | 24.6
COc1ccc(C(=O)Nc2ccccc2C(=O)Nc2ccncc2)cc1 | -3.0 | 9.6 | 1.6 | . | -1.5 | 62.8*
O=S(=O)(c1cc(F)ccc1F)N1CCN(c2ncccn2)CC1 | 18.3 | -0.6 | . | . | -0.6 | 21.2
CCN(CC)S(=O)(=O)c1ccc(C(=O)NCC2(N3CCOCC3)CCCCC2)cc1 | 2.0 | . | . | . | . | .
S=C(Nc1cccc2ccccc12)NN1CCOCC1 | ? | -1.0 | -5.6 | 3.5 | -3.3 | 93.6*
COc1ccc2nc(N3CCCCC3)c(/C=C3\SC(=S)NC3=O)cc2c1 | -7.2 | 5.1 | 11.3 | . | 86.0* | 26.8
CCCCCCCCC(NC(=O)c1ccc(C#N)cc1)C(=O)NCCC (stereo not drawn) | -6.6 | . | . | . | . | .
COc1ccc(C(CNC(=O)C(C)Oc2ccc(Br)cc2)N2CCCC2)cc1 (stereo not drawn) | -0.4 | 16.1 | 2.0 | . | 0.2 | .
O=Nc1c(O)c2ccccc2c2ccccc12 | 1.8 | -0.6 | 0.4 | . | 66.2* | .
COCCNC(=O)c1ccc(Cn2c(=S)[nH]c3cc4c(cc3c2=O)OCO4)cc1 | -14.7 | -13.3 | -0.9 | 5.0 | 0.2 | 97.6*
O=C(CSc1ncccn1)N1CCN(C(=O)CSc2ncccn2)CC1 | -3.9 | -2.2 | -1.0 | -4.2 | 3.2 | -13.2
Nc1cccc(-c2nc3ccc(N)cc3s2)c1 | -16.6 | 76.2* | 2.4 | 20.0 | 26.3 | -9.4
COc1ccc(CC(=O)N2CCN(c3ccc(C4=NNC(=O)CC4C)cc3)CC2)cc1 (stereo not drawn) | 2.8 | 66.5* | -2.9 | 13.2 | -0.6 | 28.4
SMILES | Rtt109 HAT inh | Platelet DG rel | TPT1 inh | WT yeast gro inh | SKKanGAS inh | PHOSPHO1 block
Cn1c(N)c(S(=O)(=O)N2CCN(c3cccc(Cl)c3)CC2)c(=O)n(C)c1=O | -4.7 | 4.8 | 0.1 | . | -6.5 | 19.0
Cc1csc(=O)n1CC(=O)OCC(=O)NNC(=O)c1ccc(Cl)cc1 | -1.6 | . | . | . | . | .
CN(Cc1ccccc1)S(=O)(=O)c1ccc(N2CCCC2=O)cc1 | -1.7 | . | . | . | . | .
CCn1c(SCC(=O)N(Cc2ccccc2)C2CCS(=O)(=O)C2)nc2ccccc2c1=O (stereo not drawn) | 14.9 | -1.2 | 0.3 | -3.3 | 0.1 | 62.7*
O=C(Nc1ccccc1C(=O)NC1CC1)c1ccccc1F | 1.6 | . | . | . | . | .
Cc1nonc1OCCn1c([N+](=O)[O-])cnc1C | 52.6* | -7.9 | -0.8 | -15.6 | -14.4 | 45.4
COC1(c2ccccc2)NC(=S)NN=C1c1ccccc1 (stereo not drawn) | -1.6 | -19.6 | 4.4 | -0.1 | -2.0 | 75.2*
C=CCNc1nc(Nc2ccc([N+](=O)[O-])cc2)nc(OC)n1 | -4.2 | 2.4 | 0.7 | -0.1 | 6.0 | 11.2
COc1cccc(NC(=O)Nc2ccc(C(C)(C)C)cc2)c1 | 14.7 | -4.3 | . | 62.7* | -7.6 | 16.3
COc1cccc(NC(=S)NNC(=O)Cn2nc([N+](=O)[O-])cc2C)c1 | 3.9 | 4.7 | 0.8 | -30.9 | -3.1 | 30.5
Cc1ccc(OCC(=O)Nc2nc(-c3ccccn3)cs2)c(C)c1 | -0.2 | -11.4 | 4.9 | . | 96.7* | .
N=C1S/C(=C\c2ccc(O)cc2)C(=O)N1c1ccc(F)cc1 | -18.1 | 10.8 | 4.9 | -2.7 | -28.1 | -14.1
COc1ccc(S(=O)(=O)Nc2cc3c4c(oc3c3ccccc23)CC(C)(C)CC4=O)cc1 | 7.0 | 6.7 | -5.7 | 37.0 | 52.5* | 28.4
CCOc1ccc(N2CC(C(=O)NC3CCCCCC3)CC2=O)cc1 (stereo not drawn) | 48.2 | -7.4 | -3.0 | . | 2.5 | 19.4
COc1nc(Nc2ccc([N+](=O)[O-])cc2)nc(NC2CCCCC2)n1 | . | -2.2 | 0.4 | 88.0* | 44.3 | -31.1
CCOC(=O)N1CCN(C(=O)CSc2nnc(-c3ccc(C)c(C)c3)o2)CC1 | -5.8 | 12.8 | -2.6 | -2.8 | -13.5 | 13.0
O=C(COc1ccc(F)cc1)NCC1(N2CCCCC2)CCCCC1 | 9.3 | . | . | . | . | .
COc1ccc(C(=O)Nc2ccccc2C(=O)N/N=C/c2cccc3ccccc23)cc1 | -2.4 | 91.8* | -1.8 | 67.6* | 25.9 | 24.4
CC1C(c2ccccc2)N(C)C(c2ccccc2)CC1(O)c1ccccc1 (stereo not drawn) | 27.3 | 0.1 | 1.6 | 58.5* | 16.8 | 1.0
Cn1c(CN2CCN(C(=O)c3ccco3)CC2)nc2cc([N+](=O)[O-])ccc21 | 2.7 | 41.0 | -0.7 | . | -6.6 | 66.3*
CCOC(=O)c1c(CN2CCCCC2)n(C)c2cc(Br)c(OC)cc12 | 16.4 | 2.8 | 0.7 | 23.2 | 1.4 | 63.9*
COc1ccc(Br)cc1/C=C/c1ccc2cccc(O)c2n1 | 1.1 | 7.3 | 1.9 | . | 100.3* | 34.0
Cc1occc1C(=O)Nc1cccc(Cl)c1Cl | -4.0 | 4.4 | 1.7 | . | -6.1 | -39.4
CCN1C(=O)c2cccc3c(S(=O)(=O)N4CCNCC4)ccc1c23 | -3.3 | . | . | . | . | .
Cc1cc(Cl)ccc1OCC(=O)N1CCCN(C(=O)COc2ccc(Cl)cc2C)CC1 | 21.0 | -4.0 | 2.4 | 73.0* | 11.1 | -12.3
